IEC-6 tox: cytotoxicity in IEC-6 intestinal epithelial cells, primary screen, cytotoxicity control for KLF5 inhibitor project, cell-based, luminescence; inhibition, % at 5 µM; IEC-6 cytotoxicity, luminescence viability; 290,000 tested, 0.78% active
Ba/F3 V617F tox: reduced viability of JAK2V617F-dependent Ba/F3 cells, primary screen, JAK2V617F inhibitor project, cell-based, Ba/F3 EpoR-JAK2V617F, luminescence; ATP luminescence; inhibition, % at 5.6 µM; 220,000 tested, 1.1% active; AID 1446, 2008;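 active = inhibition above the campaign mean plus 3 SD over all tested compounds, cut at about 24% in these data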;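 also: cytokine-independent growth of Ba/F3 cells driven by EpoR plus mutant JAK2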
APP 5UTR inh: inhibitors of APP translation via 5'UTR reporter, primary screen, APP 5'UTR luciferase, SH-SY5Y cells; 190,000 tested, 0.82% active; inhibition, % at 2 µM; SH-SY5Y APP 5'UTR-luciferase reporter, luminescence;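 active = inhibition above a set limit, derived from the sample mean plus 3 SD, cut at about 45% in these data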
KLF5 inh: KLF5 expression inhibitors, primary screen, DLD-1 cells, luminescence; DLD-1 KLF5 promoter-luciferase reporter; inhibition, % at 5 µM; 290,000 tested, 0.23% active; AID 1700, 2009;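 active = inhibition above a per-plate limit of that plate's mean compound inhibition plus 3 SD, cut at about 60% in these data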;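 also: higher means less KLF5 promoter-driven luciferase light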
BaF3 parental: parental Ba/F3 cell viability inhibition, counter-screen for JAK2V617F inhibitor project, murine pro-B, CellTiter-Glo luminescence; AID 1486, 2009; 220,000 tested, 1.1% active; CellTiter-Glo ATP luminescence; inhibition, % at 5.6 µM;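 active = inhibition above a per-campaign cutoff, the mean inhibition of all tested compounds plus 3 SD, cut at about 27% in these data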
IEC-6 tox confirm: cytotoxic compounds in IEC-6 epithelial cells, confirmation, cytotoxicity control, cell-based, luminescence. 1,900 tested, 63% active. IEC-6 rat intestinal epithelial viability. shares compounds with IEC-6 tox. AID 1907, 2009. inhibition, % at 5 µM
Large screens that a line does not name were inactive (follow-up assays come after a bar, where shown). In the library only some 1.8% were active in any assay of this set; here they are far more common. Rule as the data show it, unless noted: active = inhibition above about 22%; inactive = the rest.

O=C(NCCOc1ccccc1)C1CCC(=O)N(C2CCCCCC2)C1 (stereo unspecified)	none (no result: Ba/F3 V617F tox, APP 5UTR inh, BaF3 parental)
NC(c1ccccc1)c1cccnc1 (stereo unspecified)	none (no result: Ba/F3 V617F tox, APP 5UTR inh, BaF3 parental)
O=C(CSc1cn(CCNC(=O)c2cccs2)c2ccccc12)NC1CCCC1	none
CC(C)(C)NC(=O)/C(=C/c1ccco1)c1ccccc1	none
CC1=[N+](C)c2c(ccc3cccnc23)C1(C)C	IEC-6 tox 26.5, Ba/F3 V617F tox 72.0, BaF3 parental 62.6 | IEC-6 tox confirm 33.1
COc1cc(/C=N/Nc2nc(N3CCCC3)nc(N3CCCC3)n2)ccc1O	none
Cc1nnc(NC(=O)c2nc(S(=O)(=O)Cc3ccccc3)ncc2Cl)s1	IEC-6 tox 34 (no result: Ba/F3 V617F tox, APP 5UTR inh, BaF3 parental) | IEC-6 tox confirm inactive
CCNC(=S)N/N=C(\C)c1ccc(N2CCOCC2)cc1	none
CCCS(=O)(=O)N1CCCC(c2nc(-c3ccc(OC)cc3)no2)C1 (stereo unspecified)	none
O=C(O)c1ccc2c(c1)C(=O)N(c1cccc(S(=O)(=O)Nc3cccc(C(F)(F)F)c3)c1)C2=O	none
CCN(CC)CCn1nc(C)nc1-c1ccccc1O	none
O=C(c1ccc(CS(=O)c2ccccc2Cl)o1)N1CCN(c2ccccn2)CC1 (stereo unspecified)	IEC-6 tox 56 (no result: Ba/F3 V617F tox, APP 5UTR inh, BaF3 parental) | IEC-6 tox confirm 45
CC1=C(C(=O)OCc2ccc3c(c2)OCO3)C(c2ccc(F)cc2)NC(=O)N1 (stereo unspecified)	IEC-6 tox 38, Ba/F3 V617F tox 52, BaF3 parental 31 | IEC-6 tox confirm 47
COc1ccc(NC(=S)/N=C(\N)Nc2nc(C)c3ccccc3n2)cc1	none (no result: APP 5UTR inh)
Cc1ccccc1C(=O)/C(C#N)=N/Nc1c(C)n(C)n(-c2ccccc2)c1=O	IEC-6 tox 37.7, APP 5UTR inh 67.7 | IEC-6 tox confirm 35.9
COc1ccc(/C=N/NC(=O)c2[nH]c3ccc(Cl)cc3c2-c2ccccc2)c(C(=O)O)c1OC	IEC-6 tox 88 (no result: Ba/F3 V617F tox, APP 5UTR inh, BaF3 parental) | IEC-6 tox confirm inactive
O=C(CCc1nnc(COc2ccccc2)o1)NCCc1cccs1	none
O=C(CCCOc1ccc(Cl)cc1)NC1CCCCC1	none (no result: Ba/F3 V617F tox, APP 5UTR inh, BaF3 parental)
COc1cccc(CN(C)Cc2cc(=O)oc3c(C)c(C)ccc23)c1	IEC-6 tox 61 (no result: Ba/F3 V617F tox, APP 5UTR inh, BaF3 parental) | IEC-6 tox confirm 39
Cc1cccc(CS(=O)(=O)c2ncc(Cl)c(C(=O)NCc3ccccc3)n2)c1	IEC-6 tox 62 (no result: Ba/F3 V617F tox, APP 5UTR inh, BaF3 parental) | IEC-6 tox confirm 29
C=CCn1c(SCC(=O)c2cccs2)nc2sc(C)c(C)c2c1=O	IEC-6 tox 68 | IEC-6 tox confirm 46
COCCCNC(=S)N/N=C/c1cccc(OC)c1O	IEC-6 tox 60 (no result: APP 5UTR inh) | IEC-6 tox confirm inactive
CCOc1ccc(N(CC(=O)NCCSCc2ccco2)S(=O)(=O)c2ccc(C)cc2)cc1	none (no result: Ba/F3 V617F tox, APP 5UTR inh, BaF3 parental)
COC(=O)c1ccc(C)c(NS(=O)(=O)c2ccc(OC)cc2)c1	IEC-6 tox 87, Ba/F3 V617F tox 80, APP 5UTR inh 94, BaF3 parental 75 | IEC-6 tox confirm 59
CC1CCCCC1NC(=O)COc1ccc(-n2cnnn2)cc1 (stereo unspecified)	none
COc1ccc(S(=O)(=O)NCCCN2CCCC2=O)cc1OC	none (no result: Ba/F3 V617F tox, APP 5UTR inh, BaF3 parental)
Cc1c(O)ccc2c(CN(C)Cc3ccccc3)cc(=O)oc12	IEC-6 tox 58 (no result: APP 5UTR inh) | IEC-6 tox confirm inactive
CCS(=O)(=O)Nc1cccc(C2=NN(C(=O)c3ccco3)C(c3ccco3)C2)c1 (stereo unspecified)	IEC-6 tox 47.1 (no result: Ba/F3 V617F tox, APP 5UTR inh, BaF3 parental) | IEC-6 tox confirm 22.1
NC(=O)CN1C(=O)C(=O)N(Cc2ccccc2Cl)C1=O	IEC-6 tox 44 (no result: Ba/F3 V617F tox, APP 5UTR inh, BaF3 parental) | IEC-6 tox confirm inactive
COc1cc2ncnc(NCc3cccs3)c2cc1OC	IEC-6 tox 33 | IEC-6 tox confirm 32
CCc1ccc(C(=O)COC(=O)c2ccc(Cl)nc2)cc1	none
COc1ccc(NC(C)=O)cc1NC(C)C(=O)Nc1cccc2ccccc12 (stereo unspecified)	none
COc1ccccc1-c1nnc(Nc2nc3c(OC)cccc3s2)o1	IEC-6 tox 69, Ba/F3 V617F tox 72, APP 5UTR inh 87, BaF3 parental 76 | IEC-6 tox confirm 73
O=C(Nc1nc(-c2ccccn2)cs1)c1ccc(S(=O)(=O)N2CCCCC2)cc1	IEC-6 tox 50.4, Ba/F3 V617F tox 55.5, BaF3 parental 55.6 (no result: APP 5UTR inh) | IEC-6 tox confirm 54.3
CC1=Nc2cc(C(=O)NCC3CCCO3)ccc2Sc2ccc(Br)cc21 (stereo unspecified)	IEC-6 tox 43.3 (no result: APP 5UTR inh) | IEC-6 tox confirm 29.0
CC1(C)CC(NC(=O)c2ccccc2)CC(C)(C)N1	none (no result: Ba/F3 V617F tox, APP 5UTR inh, BaF3 parental)
